Experimental data as given in ChEMBL document CHEMBL3988442, “University of Dundee, Small-Polar-MMV Screening Library” (2021).
Hit rate of the full screen: of about 38,000 compounds, about 1,200 (3.2%) showed an effect of 50% or more. The median lay at about -58%. The full list was thinned out, with strong results kept by preference.

system: Plasmodium falciparum; assay: Calibr Malaria Delayed Death Assay SOP; type: functional, organism-based; design: scale not given: in the data most compounds retested in dose-response had high values; details: concentration 4.99e-06 (unit not given; other assays of the set use mol/L)

Structure (SMILES) | Percent Effect
COc1ccc(CN2C[C@@H]3COC[C@H](N4CCN(C)CC4)[C@@H]3C2)cc1.O=C(O)C(F)(F)F.O=C(O)C(F)(F)F.O=C(O)C(F)(F)F | 39.43%
COc1ncc(C(=O)N2CCC(c3nc(C)n4ccsc34)CC2)cn1 | -121.9%
COc1cccc(CN2CC3(CCNCC3)CCC2=O)c1OC | 6.381%
Cc1cc(N2Cc3cnn(CCO)c3C2)nc(-c2ccccc2O)n1 | -189%
CCOc1cncc(N2CCN(c3ccccc3F)CC2)n1 | -93.07%
NS(=O)(=O)c1cnn(CCC(=O)N(Cc2ccccc2)C2CC2)c1 | -42.03%
Cn1cc(CN2CCS(=O)(=O)C(C)(C)C2)cn1 | -18.08%
CN1CCN(Cc2nnc(C3CCN(C(CO)CO)CC3)n2C)CC1 | -107%
O=C(O)C(F)(F)F.O=C(O)C(F)(F)F.O=C1COC2(CCN(Cc3cccnc3)CC2)CN1c1ccccc1 | -17.97%
COCCN(C)C[C@@H]1CN(C(=O)c2ccc(O)c(C)c2)C[C@@H]1CO | -85.42%
CC(C)(O)CCc1cccc(C(=O)NCc2cnn3cccnc23)c1 | -126.6%
COc1ccc(CN2CCCC2)cc1Oc1ccc(NC(C)=O)cc1 | -51.76%
Cc1nn(C)cc1-c1cc(C(F)(F)F)nc(NC2CCN(C)CC2)n1 | -72.67%
CCN1CCCC1CN(CCN(C)C)S(=O)(=O)c1ccc(C#N)cc1 (stereo unspecified) | 58.03%
Cc1nc(CN2CCCC(NCc3ccc4c(c3)CCO4)C2)no1 (stereo unspecified) | -110.8%
COc1cccc([C@H]2CN(C(C)=O)[C@@H]3CCN(Cc4ccsc4)C[C@H]23)c1.Cl | 72.65%
Cc1cccc(CN2CCn3c(C(=O)N(C)C)cnc3C2)c1 | -123.8%
Cc1cnc(N2C[C@H]3CCCC(N(C)Cc4ccccn4)[C@H]3C2)nc1.O=C(O)C(F)(F)F (stereo partly specified) | -10.03%
Cc1ccc(F)cc1CC(=O)N1CC[C@@]2(O)CCNC[C@H]2C1 | -30.21%

Structure (SMILES) | Percent Effect
CN1CCN(C(=O)N2CCCC(c3nccn3CC3CCC3)C2)CC1 (stereo unspecified) | -95.73%
COc1c(C)cnc(CN2CCn3c(nnc3C3CC3)C2)c1C | -38.06%
Cc1ccc(N2CCCC(c3[nH]ncc3-c3ccccc3)C2)nn1 (stereo unspecified) | 25.38%
COCCNC(=O)NCCc1cccc(OC)c1O | -51.73%
COCC1c2c(cnn2C)CCN1Cc1ccco1.O=C(O)C(F)(F)F.O=C(O)C(F)(F)F (stereo unspecified) | -7.218%
Cn1cc(-c2nc(CN3CCN(CCO)CC3)cs2)cn1 | -64.62%
CC(=O)NCCC1CCCCN1S(=O)(=O)c1cccc(C#N)c1 (stereo unspecified) | -38.39%
O=C(O)C(F)(F)F.c1cncc(-c2ccc3c(c2)C2(CC3)CCN(c3nncs3)CC2)c1 | 21.42%
CC(C)c1noc(CCNC(=O)N2CCN(c3cccs3)CC2)n1 | -17.65%
Cc1nc(N2CCCC2)nc2c1CCN(C(=O)NC(C)C)CC2 | 3.788%
CCOCC1CN(C(=O)Cc2ccccn2)Cc2cnn(CC)c21 (stereo unspecified) | -151.3%
c1ccc(Cc2noc(CN3CCCC(Cn4cncn4)C3)n2)cc1 (stereo unspecified) | -77.91%
CCO[C@H]1COC[C@@H]1NC(=O)CCc1nc(-c2ccccc2)no1 | -93.65%
CCN(C(=O)CN1CCn2c(C)nnc2C1)C1=CCCCC1 | 8.289%
CCOc1ncccc1C(=O)N1CCCC1Cn1cc(C)cn1 (stereo unspecified) | -83.81%
O=C1NCCCC12CCN(S(=O)(=O)N1CCOCC1)C2 (stereo unspecified) | -32.12%
CC(=O)c1c(C)nn(CC(=O)Nc2ccc(Br)cc2)c1C | 66.34%
CCC(Nc1nc(CCN)nc2ccccc12)c1cccs1 (stereo unspecified) | 62.16%
O=C(O)C(F)(F)F.O=S(=O)(c1cccs1)N1Cc2nc(CN3CCCCC3)oc2C1 | -52.21%

Structure (SMILES) | Percent Effect
OC(CNc1ncnc2c1CCNCC2)C(F)(F)F (stereo unspecified) | -185.3%
CCc1nc(CNc2ccc(F)c(F)c2)no1 | -20.9%
O=c1c(CN2CCCCCC2)coc(O)c1CN1CCOCC1 | -41.33%
O=C1N(Cc2cccc(F)c2F)CCCC1(O)CNC1CCCC1 (stereo unspecified) | 59.35%
CCC(C)NC(=O)Cn1ncc2c1c(C)nn2CC (stereo unspecified) | -14.73%
CS(=O)(=O)NC1CCN(CCOCc2ccccc2)CC1 | 2.46%
COc1ccc(F)c(CN2CCCC3(CCN(C(=O)CSC)C3)C2)c1 (stereo unspecified) | -70.9%
O=c1cc(N2CCCCC2)cnn1CC(O)C(F)(F)F (stereo unspecified) | -156.3%
COc1cc(CCC(=O)NC2CCCN(C)C2)ccc1OCC(F)(F)F (stereo unspecified) | 27.9%
COc1cccc(CN2CC(=O)N(c3ccccc3C)CC2C)c1OC (stereo unspecified) | 52.42%
Cc1cccc(CNC2CCN(CCc3ccncc3)CC2)c1C | 75.22%
CCCN(CCC)c1nc(N)nc(-c2cc(Cl)ccc2OC)n1 | -49.81%
COCCNC(=O)Cn1cc2c(n1)c(C)nn2C | -119.4%
O=C1CCCCCN1CCC(=O)N1CCCC(c2ccn[nH]2)C1 (stereo unspecified) | -59.24%
CC(C)C[C@H](NC(=O)Cn1ccc2c(Cl)cccc21)C(=O)O | -50.44%
O=C(CN1CCCC(c2ccn[nH]2)C1)Nc1nc2c(s1)CCC2 (stereo unspecified) | 89.1%
CCOc1ccccc1CN(CC)Cc1ccc(S(C)(=O)=O)cc1 | -21.06%
COCCN(CC1CC1)c1nc(CCN)nc2ccccc12 | 8.553%
